Source: PubChem BioAssay (NCATS)
Records with an inconclusive call do not appear. Calls of active or inactive are those of the source. Unless noted, calls come from the whole dose curve; as a rule, active = well fitted inhibition curve with a large enough effect; inconclusive = small, poorly fitted or top-dose-only effect; inactive = flat fitted curve, though single readings scatter.

Assays:
[1] = P-glycoprotein substrates identified in KB-8-5-11 adenocarcinoma cell line, qHTS therapeutic library screen (AID 1346987); note: nearly all actives have a fitted effect of over 65% in size; note: potency is the fitted concentration of half-maximal effect
How it was run: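 KB-8-5-11: colchicine-selected sub-line of KB-3-1 over-expressing P-gp; assay medium lacked colchicine. 72 h drug exposure at 37 degree C, CellTiter-Glo.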

[2] = target: Glutathione peroxidase 1 (Homo sapiens) (UniProt P07203); experiment: Primary qHTS Assay for Inhibitors of Recombinant Selenoprotein Glutathione Peroxidase 1 (GPX1) (AID 1845191); note: nearly all actives have a fitted effect of over 65% in size
Glutathione peroxidase 1 (Homo sapiens), sequence (P07203 whole entry, looked up): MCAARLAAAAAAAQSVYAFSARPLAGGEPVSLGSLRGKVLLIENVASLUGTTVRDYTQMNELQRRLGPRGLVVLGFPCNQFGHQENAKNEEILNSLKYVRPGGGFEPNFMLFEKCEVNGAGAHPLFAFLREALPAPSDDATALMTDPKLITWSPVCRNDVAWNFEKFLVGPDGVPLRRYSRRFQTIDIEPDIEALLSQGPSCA
How it was run: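 GR-coupled assay: compounds preincubated 30 min at room temperature with GPX1, then reaction started with CHP; final 10 nM GPX1, 1 mM GSH, 0.5 mM CHP, 0.5 mM NADPH, 100 nM GR, 0.01% BSA, pH 7.5 Tris buffer. NADPH fluorescence (340/450 nm) read at 0 and 15 min.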

[3] = Primary qHTS for inhibitors of nuclear receptor binding SET domain protein 2 (NSD2) in an isogenic RCH-ACV NSD2 p.E1099K mutant (9B) (AID 1645876); note: potency is the fitted concentration of half-maximal effect; nearly all actives have a fitted effect of over 70% in size
[4] = qHTS drug screen for cell cycle checkpoint inhibitors in PARPi-resistant BRCA-mutant ovarian cancer cell lines. (AID 1963452; calls by dose curve); details: PEO1/OlaR viability, CellTiter-Glo luminescence, 96 h, stronger effect = lower value
How it was run: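 PEO1, PEO4 and PEO1/OlaR ovarian cancer cells, 600 per well, exposed 96 h at 37C to a dilution series. Viability read by CellTiter-Glo luminescence, normalized to DMSO and empty wells; activity summarized as Z-AUC.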

Structure (SMILES) | Potency [1] | Potency [2] | Potency [3] | outcome [2] | Z-AUC [4] | Z-AUC ([4]; measured here: PEO1 parental Z-AUC) | Z-AUC ([4]; measured here: PEO4 Z-AUC)
CCCCCCCCCCC(O)C1C=CC2C(=O)N(c3ccccc3)C(=O)C2N1Nc1ccc([N+](=O)[O-])cc1 (stereo not drawn) | inactive | inactive |  |  |  |  | 
CN[C@@H]1C[C@H]2O[C@@](C)([C@@H]1OC)n1c3ccccc3c3c4c(c5c6ccccc6n2c5c31)C(=O)N[C@H]4O | 841 nM (active) |  | 21.5 nM (active) | inactive [at 9.52 µM] | -0.878 (inactive) | -0.367 | -0.638
